This passage reports AC50 and outcome results from PubChem BioAssay (EPA / NIEHS).

Usually AC50 stands for the concentration at which the activity in the assay is half-maximal.

Read-out in test [1]: Monocyte Chemoattractant Protein-1 (MCP1), CCL2 (gene 6347)
In words: BSK_LPS_MCP1: BioMAP Diversity Plus: LPS Assay for Monocyte Chemoattractant Protein-1 (MCP1) Biomarker Activity (AID 2283081).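 As to AC50: secreted MCP-1 protein quantified by ELISA in culture supernatant.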 Particulars: primary human HUVEC with PBMC; actives raise or lower the signal. In short, it runs like this:
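Human umbilical vein endothelial cells co-cultured with PBMC, LPS-stimulated; secreted MCP-1 measured by ELISA 24 h after compound addition. Bidirectional curve fitting against DMSO baseline; SRB total-protein staining in parallel cultures for cytotoxicity.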

Test [2] in a line: BSK_LPS_PGE2: BioMAP Diversity Plus: LPS Assay for Prostaglandin E2 (PGE2) Biomarker Activity (AID 2283082). The note with it: primary human HUVEC with PBMC; actives raise or lower the signal. The gist of the method: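 Compounds were added to the LPS co-culture of endothelium and PBMC, and PGE2 was measured by ELISA after 24 h. Responses in either direction were fitted with DMSO as baseline.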

Read-out in test [3]: Tissue Factor, F3 (gene 2152)
In words: BSK_LPS_TissueFactor: BioMAP Diversity Plus: LPS Assay for Tissue Factor Biomarker Activity (AID 2283084). Particulars: primary human HUVEC with PBMC; actives raise or lower the signal. The gist of the method: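 Human umbilical vein endothelial cells co-cultured with PBMC were dosed with compound. Cell-surface CD142 was measured by ELISA 24 h later. Activity was fitted bidirectionally against DMSO, with SRB total-protein staining in parallel cultures for cytotoxicity.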

Read-out in test [4]: Tumor necrosis factor (Homo sapiens) (UniProt P01375)
In words: BSK_LPS_TNFa: BioMAP Diversity Plus: LPS Assay for Tumour Necrosis Factor alpha (TNFa) Biomarker Activity (AID 2283085).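 As to AC50: TNFa protein level quantified by ELISA in the co-culture.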 Particulars: primary human HUVEC with PBMC; actives raise or lower the signal. In short, it runs like this:
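Cells (umbilical vein endothelium plus peripheral blood mononuclear cells) were dosed with chemical, incubated 24 h, then TNFa was quantified by ELISA; values derive from bidirectional fitting with DMSO as baseline.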

Read-out in test [5]: Vascular cell adhesion molecule 1 (VCAM1), VCAM1 (gene 7412)
In words: BSK_LPS_VCAM1: BioMAP Diversity Plus: LPS Assay for Vascular cell adhesion molecule 1 (VCAM1) Biomarker Activity (AID 2283086). Particulars: primary human HUVEC with PBMC; actives raise or lower the signal. The gist of the method: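 Cells are dosed in an LPS-stimulated endothelial/mononuclear co-culture and, after 24 h, VCAM-1 is quantified by ELISA. Activity in either direction is fitted relative to the DMSO negative control.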

Read-out in a further test: CD38, CD38 (gene 952)
As to the kind of experiment: BSK_SAg_CD38: BioMAP Diversity Plus: SAg Assay for CD38 Biomarker Activity (AID 2283087). Particulars: primary human HUVEC with PBMC; actives raise or lower the signal. In short, it runs like this:
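CD38 quantified by ELISA (fluorescence) in a superantigen-activated endothelial cell–PBMC co-culture at 24 h post-dose. Activity fitted in both directions relative to DMSO; parallel SRB and Alamar Blue cytotoxicity read-outs.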

Read-out in another test: CD40, CD40 (gene 958)
As to the kind of experiment: BSK_SAg_CD40: BioMAP Diversity Plus: SAg Assay for CD40 Biomarker Activity (AID 2283088). The note with it: primary human HUVEC with PBMC; actives raise or lower the signal. The gist of the method:
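HUVEC plus PBMC co-culture, superantigen-activated, with CD40 read by ELISA 24 h after dosing. Curves fitted in both directions against DMSO. Overt cytotoxicity checked by parallel SRB total-protein staining.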

Read-out in the next test: CD69, CD69 (gene 969)
In words: BSK_SAg_CD69: BioMAP Diversity Plus: SAg Assay for CD69 Biomarker Activity (AID 2283089).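 As to AC50: cell surface CD69 protein quantified by ELISA with fluorescence detection.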 The note with it: primary human HUVEC with PBMC; actives raise or lower the signal. In short, it runs like this:
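Primary human vascular co-culture (umbilical vein endothelium with peripheral blood mononuclear cells) exposed to test chemical for 24 h. CD69 levels quantified by fluorescence ELISA; DMSO served as negative control for bidirectional fitting.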

Read-out in test [6]: Monocyte Chemoattractant Protein-1 (MCP1), CCL2 (gene 6347)
In words: BSK_SAg_MCP1: BioMAP Diversity Plus: SAg Assay for Monocyte Chemoattractant Protein-1 (MCP1) Biomarker Activity (AID 2283090). The note with it: primary human HUVEC with PBMC; actives raise or lower the signal. The gist of the method: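 Values derive from bidirectional fitting of ELISA-measured MCP1 against DMSO controls. Readings were taken 24 h after dosing human vascular endothelial cells co-cultured with peripheral blood mononuclear cells under superantigen stimulation.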

Read-out in test [7]: E-selectin (Homo sapiens) (UniProt P16581)
As to the kind of experiment: BSK_SAg_Eselectin: BioMAP Diversity Plus: SAg Assay for Eselectin Biomarker Activity (AID 2283091). The note with it: primary human HUVEC with PBMC; actives raise or lower the signal. In short, it runs like this: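 Human umbilical vein endothelial cells co-cultured with peripheral blood mononuclear cells, SAg system. E-selectin is measured by ELISA 24 h after dosing and fitted bidirectionally against DMSO. Cytotoxicity is checked by SRB staining of parallel cultures.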

Read-out in test [8]: Monokine induced gamma interferon (MIG), CXCL9 (gene 4283)
As to the kind of experiment: BSK_SAg_MIG: BioMAP Diversity Plus: SAg Assay for Monokine induced gamma interferon (MIG) Biomarker Activity (AID 2283092). Particulars: primary human HUVEC with PBMC; actives raise or lower the signal. In short, it runs like this:
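Endothelial cells and PBMC were co-cultured, exposed to test chemicals, and sampled 24 h later. MIG was measured by ELISA, and responses were fitted in both directions relative to DMSO.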

Test [9] is described as follows: BSK_SAg_PBMCCytotoxicity: PBMC Cytotoxicity Assessment in the BioMAP Diversity Plus: SAg Assay (AID 2283093).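 Also: fitted both ways against DMSO so a hit may be loss or gain of signal.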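 As to AC50: PBMC superantigen activated with SEB plus TSST-1 one hour after compound addition.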 The note with it: primary human HUVEC with PBMC. The gist of the method: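 PBMC viability by Alamar Blue reduction, fluorescence read at 546/580 nm after 6 h dye exposure. Cells were dosed 1 h before SEB plus TSST-1 activation (20 ng/mL final each), then held 90 h; endothelial/PBMC human co-culture.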

A short description of test [10]: BSK_SAg_Proliferation: Cell Proliferation Assessment in the BioMAP Diversity Plus: SAg Assay (AID 2283095).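 Also: relative cell number as total protein by SRB absorbance in sub-confluent culture.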 Particulars: primary human HUVEC with PBMC. In short, it runs like this:
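Absorbance of sulforhodamine B at 560 nm reports total protein in a human vascular endothelial/PBMC co-culture after 96 h chemical exposure. Gain or loss of signal is fitted in both directions against DMSO.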

Test [11] can be described thus: BSK_SAg_SRB: Viability Assessment in the BioMAP Diversity Plus: SAg Assay (AID 2283096).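 Also: cells read one day after compound addition; hits may be either gain or loss of signal compared with DMSO.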 The note with it: primary human HUVEC with PBMC. In short, it runs like this:
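Compounds were added to a human vascular co-culture of umbilical vein endothelium and PBMC. After 24 h, parallel cultures were fixed with 10% TCA, stained with 0.1% sulforhodamine B and read at 560 nm. Gain or loss of signal was fitted relative to DMSO.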

Test [12] addresses human CYP2D6, CYP2D6 (gene 1565) (UniProt P10635). As to the kind of experiment: NVS_ADME_hCYP2D6: NovaScreen (NVS) CYP450-related Enzyme Activity (ADME) Assay for human CYP2D6 (AID 2283107; active = hit-call score of the fitted dose curve at least 0.9, where 1 is the maximum). In short, it runs like this: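 Cell-free assay using recombinant human CYP2D6 expressed in insect cells, with a fluorogenic substrate read after 1 h. Primary screen in duplicate at 10 uM; actives followed up in concentration series. Loss of signal fitted relative to acetonitrile.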

Activity calls are given as the source filed them. The calls were made as follows, unless noted: active = hit-call score of the fitted dose curve at least 0.9, where 1 is the maximum; inactive = score below 0.9.

Sequence of E-selectin (Homo sapiens) (P16581 whole entry, looked up): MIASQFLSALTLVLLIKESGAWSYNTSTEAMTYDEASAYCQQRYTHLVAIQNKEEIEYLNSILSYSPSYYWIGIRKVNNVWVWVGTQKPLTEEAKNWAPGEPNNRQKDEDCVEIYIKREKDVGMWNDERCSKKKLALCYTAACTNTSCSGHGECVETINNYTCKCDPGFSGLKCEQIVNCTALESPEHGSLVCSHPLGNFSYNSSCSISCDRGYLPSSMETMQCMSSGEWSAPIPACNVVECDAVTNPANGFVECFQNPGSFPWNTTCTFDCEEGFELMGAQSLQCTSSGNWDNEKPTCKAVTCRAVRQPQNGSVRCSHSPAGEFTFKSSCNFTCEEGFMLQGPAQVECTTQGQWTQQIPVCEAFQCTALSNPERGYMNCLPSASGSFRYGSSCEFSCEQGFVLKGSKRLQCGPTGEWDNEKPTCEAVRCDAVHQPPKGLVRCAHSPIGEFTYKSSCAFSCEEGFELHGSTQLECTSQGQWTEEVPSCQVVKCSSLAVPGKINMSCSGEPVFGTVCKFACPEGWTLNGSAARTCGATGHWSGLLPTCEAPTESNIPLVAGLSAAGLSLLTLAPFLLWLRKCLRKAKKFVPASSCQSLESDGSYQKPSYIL
Sequence of Tumor necrosis factor (Homo sapiens) (P01375 whole entry, looked up): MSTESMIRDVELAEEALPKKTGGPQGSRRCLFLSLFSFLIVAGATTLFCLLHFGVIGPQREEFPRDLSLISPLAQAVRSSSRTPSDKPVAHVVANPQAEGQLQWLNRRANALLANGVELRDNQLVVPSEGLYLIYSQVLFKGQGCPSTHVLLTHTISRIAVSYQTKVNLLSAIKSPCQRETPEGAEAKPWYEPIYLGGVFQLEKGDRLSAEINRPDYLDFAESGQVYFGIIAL
Sequence of human CYP2D6, CYP2D6 (gene 1565) (P10635 whole entry, looked up): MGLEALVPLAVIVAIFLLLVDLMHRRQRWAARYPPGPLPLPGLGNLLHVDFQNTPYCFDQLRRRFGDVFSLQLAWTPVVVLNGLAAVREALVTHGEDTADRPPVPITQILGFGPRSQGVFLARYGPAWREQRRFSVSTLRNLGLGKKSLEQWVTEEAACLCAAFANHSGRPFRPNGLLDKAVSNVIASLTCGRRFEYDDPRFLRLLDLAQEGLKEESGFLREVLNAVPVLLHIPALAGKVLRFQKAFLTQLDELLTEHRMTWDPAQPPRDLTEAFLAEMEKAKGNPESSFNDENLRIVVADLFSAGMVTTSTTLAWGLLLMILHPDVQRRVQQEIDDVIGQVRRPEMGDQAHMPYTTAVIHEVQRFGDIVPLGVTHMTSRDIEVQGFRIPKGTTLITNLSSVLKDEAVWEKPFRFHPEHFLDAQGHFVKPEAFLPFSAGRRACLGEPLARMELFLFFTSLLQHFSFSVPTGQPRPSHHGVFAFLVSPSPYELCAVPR

Consider `CCCCN(CCCC)C(=O)N(CCCC)CCCC`, for which the concentration at half-maximal activity (AC50) in test [1] is 20 µM (active); in test [3] it was 20 µM (active); in test [4] it was 9.7 µM (active); in test [5], 24.7 µM (active); with CD40, CD40 (gene 958), 20 µM (active); in the test with CD69, CD69 (gene 969), 11.2 µM (active). Moreover, the AC50 was 20 µM (active) in test [6]; 9.94 µM (active) in test [7]; 11 µM (active) in [9]; 7.83 µM (active) in test [10]; 20 µM (active) in [11]. Further, the outcome in test [2] was “inactive”; with CD38, CD38 (gene 952), “inactive”; in [8], “inactive”.
On to `IC(I)I`, for which the outcome was “inactive” in test [1]; “inactive” in [2]; “inactive” in test [3]; “inactive” in test [4]; “inactive” in test [5]; “inactive” in the test with CD38, CD38 (gene 952). The outcome with CD40, CD40 (gene 958) was “inactive”; in the test with CD69, CD69 (gene 969), “inactive”; in [6] it was “inactive”; in [7] it was “inactive”; in test [8], “inactive”; in test [9] it was “inactive”. For the same molecule, the result in [10] and in [11] was inactive.
For the molecule `COc1ccc(OC)c(N=Nc2c(O)ccc3ccccc23)c1`, the AC50 in test [1] is 8.02 µM (active); in test [3] it was 20 µM (active); in [4] it was 20 µM (active); in [5], 20 µM (active); with CD38, CD38 (gene 952), 20 µM (active); with CD40, CD40 (gene 958) it was 3.97 µM (active). Also, the AC50 in test [9] was 2.12 µM (active); in test [10] it was 2.25 µM (active). The outcome in test [2] was “inactive”; with CD69, CD69 (gene 969) it was “inactive”; in [6], “inactive”; in test [7], “inactive”; in test [8], “inactive”; in [11], “inactive”.
As to `O=C1OC[C@H](Cc2cccc(O)c2)[C@H]1Cc1cccc(O)c1`, the outcome was “inactive” in [1]; “inactive” in [2]; “inactive” in test [3]; “inactive” in test [4]; “inactive” in test [5]; “inactive” with CD38, CD38 (gene 952). Besides, the outcome with CD40, CD40 (gene 958) was “inactive”; with CD69, CD69 (gene 969), “inactive”; in [6], “inactive”; in test [7], “inactive”; in test [8], “inactive”; in test [9], “inactive”. Further, the result in test [10] and in test [11] was inactive.
In the case of `CC(=O)Nc1ccc(C(=O)CCl)cc1`, the AC50 in test [1] is 5.89 µM (active); in [2] it was 1.17 µM (active); in test [3], 5.39 µM (active); in test [4], 4.58 µM (active); in test [5] it was 4.35 µM (active); with CD38, CD38 (gene 952), 3.84 µM (active). For the same molecule, the AC50 is 4.69 µM (active) with CD40, CD40 (gene 958); 5.33 µM (active) with CD69, CD69 (gene 969); 10.6 µM (active) in [6]; 5.34 µM (active) in [7]; 8.55 µM (active) in test [8]; 4.16 µM (active) in [9]. Also, the AC50 in test [10] was 0.92 µM (active); in test [11], 6.11 µM (active); in [12], 3.64 µM (active).
Turning to `CCC(C)c1cc([N+](=O)[O-])cc([N+](=O)[O-])c1OC(=O)OC(C)C` (stereo not given), the AC50 in test [1] was 14.3 µM (active); in test [2], 5.42 µM (active); in [3], 16.2 µM (active); in test [4], 31.8 µM (active); in test [5], 16.8 µM (active); with CD38, CD38 (gene 952), 10.8 µM (active). The AC50 with CD40, CD40 (gene 958) is 9.34 µM (active); with CD69, CD69 (gene 969), 8.7 µM (active); in test [6] it was 12.2 µM (active); in test [7], 12.2 µM (active); in [8], 9.7 µM (active); in test [9], 28.3 µM (active). Further, the figures for the AC50 in test [10] and in test [11] were 9.53 µM (active) and 20 µM (active), respectively.
